Measured values as given in PubChem BioAssay (NCATS).
Where “and” joins values, the source holds several entries; their conditions need not be identical. Identical values can stand only once. Records with an inconclusive call do not appear. Calls of active or inactive are those of the source. Unless noted, the call rests on the fitted dose curve; in most records, active means well fitted curve in the direction sought with a large enough effect; inconclusive means small, poorly fitted or top-dose-only effect, or another doubt; inactive means no such curve, though single readings can be large; an effect the other way counts as inactive or inconclusive.

How the values were obtained:
[1] = AP1 Signaling Pathway (AID 357; active means well fitted curve in either direction with a large enough effect, not every such curve was filed as active;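 further: ME-180 reporter cells stimulated with EGF at its EC50 level; on the % scale 0 is the no-effect control and ±100 the full control effect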); details: ME-180 AP-1-bla reporter, EGF-induced, beta-lactamase ratio, 5 h
Outline: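 Titration-series screen for positive or negative modulators of EC50 EGF-induced signaling in ME-180 cells carrying an AP-1-driven beta-lactamase reporter. After 5 hours at 37 degrees Celsius, CCF4 460nm/530nm emission ratio gave %Activity; AC50 values derived.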

[2] = NFAT Signaling Pathway (AID 444; active means well fitted curve in either direction with a large enough effect, not every such curve was filed as active;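 further: carbachol stimulus at about its EC50 of 1 µM final; on the % scale 0 is the no-effect control and ±100 the full control effect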); details: Jurkat NFAT-bla M1, carbachol, beta-lactamase ratio, 5 h
Outline: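 Jurkat cells with NFAT-driven β-lactamase reporter and co-expressed M1 receptor, stimulated with carbachol (final 1 uM, ~EC50), compound titration, 5 h at 37 °C. CCF4 loaded 1 h at RT; 460/530 nm ratio gave %activity and AC50.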

[3] = Stat Signaling Pathway (AID 446; active means well fitted curve in either direction with a large enough effect, not every such curve was filed as active;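 further: ME-180 cervical cancer cells given 40 pM IL-6 alongside compound; SIE-controlled beta-lactamase reporter measured as 460/530 nm FRET emission ratio; on the % scale 0 is the no-effect control and ±100 the full control effect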); details: ME-180 (cervical carcinoma) SIE beta-lactamase reporter, IL-6 stimulated, 5 h
Outline: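 IL-6/STAT signaling read in ME-180 cells via an SIE beta-lactamase reporter. Stimulus was 40 pM IL-6 (its AC50) for 5 hrs, so both activation and inhibition register.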

[4] = biological target: Glucocorticoid receptor (Homo sapiens) (UniProt P04150); test: GR-GFP Redistribution (AID 450;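 active means compounds whose dose series gives a full or clear partial fitted curve of increased nuclear translocation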; further: potency means the concentration at half of the fitted maximal effect); details: U2OS GR-GFP nuclear translocation, laser cytometry, 2 h
[5] = biological target: Glucocorticoid receptor (Homo sapiens) (UniProt P04150); test: GR-EFC Redistribution (AID 451; calls by dose curve; further: potency means the concentration at half of the fitted maximal effect); details: CHO-K1 GR-EFC translocation, beta-gal luminescence, 2 h
Outline: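 CHO-K1 cells expressing nuclear EA and GR-ED fragments of b-gal; compounds titrated up to 46 uM final, 2 h at 37 C. GR nuclear translocation read as complemented b-gal luminescence after 1 h RT detection.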

[6] = biological target: Mitogen-activated protein kinase 10 (Mus musculus) (UniProt Q61831); test: JNK3 AlphaScreen Assay (AID 530; active means well fitted curve in either direction with a large enough effect, not every such curve was filed as active;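 further: kinase came from lysate of stimulated human HepG2 cells; signal reports phosphorylation of biotinylated GST-cJun 1-79 at Ser73 with 10 µM ATP; on the % scale 0 is the no-effect control and ±100 the full control effect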)
Outline: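 Pre-activated (IL-1β/TNFα) JNK3 in HepG2 lysates phosphorylates biotin-GST-cJun(1-79), 10 uM ATP; anti-phospho-cJun(Ser73) AlphaScreen read at room temperature, pH 7.6 Tris buffer. Compounds pre-incubated 15 min as titrations.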

[7] = biological target: 3',5'-cyclic-AMP phosphodiesterase 4B (Homo sapiens) (UniProt Q07343); test: qHTS Assay for Inhibitors of PDE-IV (AID 607; active means well fitted activation curve with a large enough effect in the main read-out, with a control signal flat, not every such curve was filed as active; further: % of control where 0% means no effect)
Outline: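 Live HEK293 cells with a modified cyclic nucleotide-gated (CNG) channel report intracellular cAMP via membrane-potential dye fluorescence (ex 535/em 590 nm). Endogenous PDE-IV was targeted. Compounds were tested at up to 22.9 uM final; RO 20-1724 100 uM served as control.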

[8] = biological target: Guanine nucleotide-binding protein G(i) subunit alpha-1 (Homo sapiens) (UniProt P63096); test: qHTS Assay for Inhibitors of RGS12 GoLoco Motif Activity (Green Fluorophore) (AID 879);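 further: 0% = labeled peptide with Gαi1 and full inhibition = labeled peptide alone without protein; negative values mean loss of peptide binding seen as reduced polarization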
Outline: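 Fluorescence polarization assay: 50 nM Gαi1 with 10 nM FITC-labeled RGS12 GoLoco peptide in 10 mM Tris pH 7.5, 150 mM NaCl, 0.1 mM GDP, 0.05% NP40, 10 min at room temperature with compound.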

[9] = Confirmation and Secondary Assay for Modulators of Hemoglobin Beta Chain Splicing at IVS2 654 locus (AID 910);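 further: HeLa cells stably carrying EGFP split by mutant beta-globin IVS2-654 intron; % of control where 0% means no effect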
Outline: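 HeLa cells stably expressing EGFP interrupted by β-globin IVS2-654 intron, seeded overnight in Opti-MEM/2% FCS, then treated 2 days at 37 °C. Restored splicing read as total peak GFP intensity per well by laser scanning cytometry (488 nm excitation, 500–520 nm emission); 500 nM antisense PNA as control.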

[10] = qHTS Assay for Identification of Small Molecule Agonists for Thrombopoietin (TPO) Signaling Pathway (AID 917); further: on the % scale 0 is the no-effect control and ±100 the full control effect
Outline: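 IL-3-dependent murine pro-B Ba/F3 cells, stably transfected with human TPO receptor and GpIIb-promoter luciferase, are incubated 24 hrs at 37 C with test compound and 26 pM TPO; luciferase signal is read after 10 min at room temperature.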

[11] = Confirmation and Secondary Assay for Modulators of Hemoglobin Beta Chain Splicing at IVS2 705 locus (AID 930);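 further: HeLa cells stably expressing the EGFP-705 splicing reporter; GFP fluorescence per well restored by corrected splicing of the IVS2-705 intron in EGFP; % of control where 0% means no effect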
Outline: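 Stable HeLa line with EGFP disrupted by mutant beta-globin intron 2 (705). Overnight attachment, then 2 days of compound at 37C, 5% CO2. Signal: peak GFP intensity summed over objects 5-250 µm.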

[12] = biological target: Pyruvate kinase PKM (Homo sapiens) (UniProt P14618); test: qHTS Assay for Activators of Human Muscle Pyruvate Kinase (AID 954; active means well fitted curve in the direction sought with a large enough effect, not every such curve was filed as active;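 further: 0% = uninhibited enzyme and -100% = no enzyme or full thiadiazolimine inhibition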)
Outline: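 Enzyme was run at intermediate activity so both inhibitors and activators could be detected. ATP formed from ADP and PEP by 0.1 nM human PKM2 during a 1 h room-temperature incubation was quantified by coupled luciferase luminescence.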

[13] = biological target: Alpha-galactosidase A (Homo sapiens) (UniProt P06280); test: Counterscreen for Glucocerebrosidase Inhibitors: qHTS Assay for Human alpha-Galactosidase at pH 4.5 (AID 992); further: 0% is about no effect
Outline: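 Read-out is 4-methylumbelliferone fluorescence (365 nm excitation, 440 nm emission) after a pH 10 NaOH/glycine stop. Reactions held 2 nM enzyme and 80 uM substrate at pH 4.5 for 20 min at room temperature.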

[14] = biological target: alpha-glucosidase (Oryza sativa, rice) (UniProt Q653V4); test: Counterscreen for Glucocerebrosidase Inhibitors: qHTS Assay for Rice alpha-Glucosidase at pH 5.0 (AID 997);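 further: 0% = full activity with enzyme and -100% = basal without enzyme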
Outline: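 Rice alpha-glucosidase (4 nM final) with 400 uM 4-methylumbelliferyl-alpha-D-glucopyranoside in citrate buffer pH 5.0, 20 min at room temperature, stopped at pH 10; fluorescence 365/440 nm, compounds 0.7 nM–77 uM, AC50 from Hill fits.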

[15] = qHTS Assay for Lipid Storage Modulators (AID 1519; calls by dose curve); details: Drosophila S3 cells, BODIPY lipid droplet/cell ratio, laser cytometry, cells loaded with oleic acid
Outline: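 Cells seeded at 5,000 per well were treated with compounds over a concentration series and loaded with oleic acid (400 uM, as added). Lipid droplet fluorescence (488 nm excitation, 500-530 nm channel) was read by laser-scanning cytometry and normalized to 20 uM Triacsin C.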

[16] = biological target: Ubiquitin carboxyl-terminal hydrolase 1 (Homo sapiens) (UniProt O94782); test: Inhibitors of USP1/UAF1: Pilot qHTS (AID 504865);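 further: rhodamine fluorescence freed from ubiquitin-rhodamine substrate followed over time; top concentration of the series differs between compounds; on the % scale 0 is the no-effect control and ±100 the full control effect; nearly all actives have a fitted effect of over 35% in size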
Outline: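 Enzyme-free wells gave the negative control, while test wells held 1nM USP1/UAF1 preincubated with compound for 15 min at room temperature. Ub-Rho at 150nM final started the reaction, and fluorescence at 480/540 nm was recorded kinetically.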

[17] = biological target: DNA dC->dU-editing enzyme APOBEC-3G (Homo sapiens) (UniProt Q9HC16); test: qHTS for inhibitors of Vif-A3G interactions: Validation (AID 588379); further: 0% is about no effect
Outline: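 HeLa cells stably expressing Vif and A3G-eYFP, 700 cells/well, incubated overnight at 37 deg C, then exposed to compound overnight at 37 deg C. Inhibition of Vif-mediated degradation read as increased yellow fluorescence (Ex 488/Em 500-530) by laser-scanning cytometry.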

[18] = tested on: Zika virus NS2B-NS3 protease; test: Primary screen GU AMC qHTS for Zika virus inhibitors (AID 1347154); further: nearly all actives have a fitted effect of over 70% in size; further: potency means the concentration at half of the fitted maximal effect;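 on activity change, negative = inhibition: 0% = no-inhibitor control and -100% = no-enzyme control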
Outline: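 Unlinked Zika NS2B hydrophilic domain–NS3 protease complex at 25 nM in 10 mM Tris-HCl pH 8.0, 0.01% Tween 20, with an AMC peptide substrate. Fluorescence change (340/450 nm) over 15 min at room temperature, normalized to controls, fitted to 4-parameter Hill.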

[19] = biological target: Cytochrome P450 2C9 (Homo sapiens) (UniProt P11712); test: qHTS Assay for Inhibitors and Substrates of Cytochrome P450 2C9 (AID 883); further: potency means the concentration at half of the fitted maximal effect; nearly all actives have a fitted effect of over 60% in size
Outline: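 10nM CYP2C9 + 100uM Luciferin-H (=KM), 25mM KPO4; cpd 10 min 37C; NADPH regen, 60 min 37C; stop/detect with P450 Glo-Buffer 20 min; luminescence. Norm. to 57uM sulphaphenazole as full inhibition.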

[20] = biological target: Cytochrome P450 2C19 (Homo sapiens) (UniProt P33261); test: qHTS Assay for Inhibitors and Substrates of Cytochrome P450 2C19 (AID 899); further: potency means the concentration at half of the fitted maximal effect; nearly all actives have a fitted effect of over 60% in size
Outline: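 Luminescent read-out of luciferin formed from Luciferin-H EGE (10uM, equal to KM). Enzyme 5nM in 50mM KPO4; compound added, 10 min at 37C, then NADPH regenerating system for 60 min at 37C. Full inhibition defined by 57uM ketoconazole.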

[21] = NCATS anti-infectives library activity on HEK293 viability as a counter-qHTS vs the C. elegans viability qHTS (AID 1745854)
Outline: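 HEK293 cells (1,500/well) exposed 24 hr at 37C to 1:5 titrations, up to 41.7 uM final; counter-screen to a C. elegans viability qHTS. Viability by CellTiter-Glo luminescence after 10 min at room temperature; digitonin as control.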

[22] = biological target: Cytochrome P450 1A2 (Homo sapiens) (UniProt P05177); test: p450-cyp1a2 (AID 410; calls by dose curve;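 further: -100% = full effect of reference inhibitor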)
Outline: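 20nM CYP1A2 with 100uM Luciferin-ME (at Km) in 100mM KPO4; compound preincubated 10 min, NADPH regeneration added, 60 min at room temperature. Luciferin quantified by luminescence after detection reagent; normalized to 57 uM furafylline.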

[23] = measured here: cell count channel max response
[24] = measured here: lipid channel max response

Chain of Guanine nucleotide-binding protein G(i) subunit alpha-1 (Homo sapiens) (P63096 whole entry, looked up): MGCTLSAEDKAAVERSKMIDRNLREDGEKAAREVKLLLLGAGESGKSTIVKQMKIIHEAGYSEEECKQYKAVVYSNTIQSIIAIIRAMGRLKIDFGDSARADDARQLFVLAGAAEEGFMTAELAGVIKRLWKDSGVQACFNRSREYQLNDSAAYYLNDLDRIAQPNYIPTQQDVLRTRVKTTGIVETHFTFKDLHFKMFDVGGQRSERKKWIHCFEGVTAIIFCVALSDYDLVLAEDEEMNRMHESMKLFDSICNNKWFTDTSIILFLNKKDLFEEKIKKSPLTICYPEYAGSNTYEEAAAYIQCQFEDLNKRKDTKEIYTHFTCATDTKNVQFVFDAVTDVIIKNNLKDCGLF
Chain of DNA dC->dU-editing enzyme APOBEC-3G (Homo sapiens) (Q9HC16 whole entry, looked up): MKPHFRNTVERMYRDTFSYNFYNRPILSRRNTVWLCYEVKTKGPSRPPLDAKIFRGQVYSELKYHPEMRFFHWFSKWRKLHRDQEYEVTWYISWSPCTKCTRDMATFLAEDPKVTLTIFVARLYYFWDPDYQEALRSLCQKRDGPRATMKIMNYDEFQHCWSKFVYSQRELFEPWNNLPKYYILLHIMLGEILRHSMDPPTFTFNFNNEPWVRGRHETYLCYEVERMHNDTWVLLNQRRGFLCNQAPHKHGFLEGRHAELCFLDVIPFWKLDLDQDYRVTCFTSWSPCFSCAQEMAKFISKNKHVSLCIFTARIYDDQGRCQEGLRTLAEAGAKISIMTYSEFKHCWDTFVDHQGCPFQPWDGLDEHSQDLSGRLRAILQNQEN
Chain of 3',5'-cyclic-AMP phosphodiesterase 4B (Homo sapiens) (Q07343 whole entry, looked up): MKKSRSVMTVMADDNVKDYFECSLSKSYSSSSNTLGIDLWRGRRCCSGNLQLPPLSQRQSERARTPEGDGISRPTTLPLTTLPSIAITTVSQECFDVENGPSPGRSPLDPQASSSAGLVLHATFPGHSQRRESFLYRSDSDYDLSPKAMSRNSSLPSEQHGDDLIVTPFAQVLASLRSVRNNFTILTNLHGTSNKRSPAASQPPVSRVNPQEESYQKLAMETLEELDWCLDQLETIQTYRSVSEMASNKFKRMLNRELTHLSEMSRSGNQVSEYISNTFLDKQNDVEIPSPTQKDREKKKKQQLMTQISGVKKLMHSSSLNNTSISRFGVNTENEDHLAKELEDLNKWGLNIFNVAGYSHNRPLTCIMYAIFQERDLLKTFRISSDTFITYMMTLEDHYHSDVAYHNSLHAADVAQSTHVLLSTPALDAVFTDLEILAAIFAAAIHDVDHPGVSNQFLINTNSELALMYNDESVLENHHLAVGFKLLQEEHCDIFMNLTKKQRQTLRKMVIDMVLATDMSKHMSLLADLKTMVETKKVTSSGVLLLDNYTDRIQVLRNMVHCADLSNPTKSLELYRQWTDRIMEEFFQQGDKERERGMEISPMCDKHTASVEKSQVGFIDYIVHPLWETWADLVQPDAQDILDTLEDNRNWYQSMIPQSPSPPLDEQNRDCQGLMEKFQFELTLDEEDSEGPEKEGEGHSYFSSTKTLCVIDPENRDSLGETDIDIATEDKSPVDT
Chain of Ubiquitin carboxyl-terminal hydrolase 1 (Homo sapiens) (O94782 whole entry, looked up): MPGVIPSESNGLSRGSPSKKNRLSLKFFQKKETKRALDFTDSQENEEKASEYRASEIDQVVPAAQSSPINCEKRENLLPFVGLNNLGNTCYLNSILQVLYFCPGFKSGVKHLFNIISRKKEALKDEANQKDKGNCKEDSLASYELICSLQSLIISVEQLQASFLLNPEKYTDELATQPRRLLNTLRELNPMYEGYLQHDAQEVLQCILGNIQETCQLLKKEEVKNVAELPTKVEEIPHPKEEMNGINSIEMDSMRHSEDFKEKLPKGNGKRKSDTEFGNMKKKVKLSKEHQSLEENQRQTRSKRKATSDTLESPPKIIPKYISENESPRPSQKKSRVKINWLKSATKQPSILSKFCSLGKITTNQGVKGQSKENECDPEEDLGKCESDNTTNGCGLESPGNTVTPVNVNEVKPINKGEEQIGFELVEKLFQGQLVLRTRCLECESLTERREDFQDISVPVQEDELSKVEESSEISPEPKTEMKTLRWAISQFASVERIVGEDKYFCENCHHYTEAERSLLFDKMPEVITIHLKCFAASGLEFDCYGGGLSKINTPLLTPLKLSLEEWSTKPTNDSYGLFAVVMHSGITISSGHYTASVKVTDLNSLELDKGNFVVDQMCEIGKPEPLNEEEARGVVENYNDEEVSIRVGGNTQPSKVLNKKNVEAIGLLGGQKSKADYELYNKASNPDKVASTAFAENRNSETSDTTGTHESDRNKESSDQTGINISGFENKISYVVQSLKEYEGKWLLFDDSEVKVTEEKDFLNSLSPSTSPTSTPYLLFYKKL
Chain of Pyruvate kinase PKM (Homo sapiens) (P14618 whole entry, looked up): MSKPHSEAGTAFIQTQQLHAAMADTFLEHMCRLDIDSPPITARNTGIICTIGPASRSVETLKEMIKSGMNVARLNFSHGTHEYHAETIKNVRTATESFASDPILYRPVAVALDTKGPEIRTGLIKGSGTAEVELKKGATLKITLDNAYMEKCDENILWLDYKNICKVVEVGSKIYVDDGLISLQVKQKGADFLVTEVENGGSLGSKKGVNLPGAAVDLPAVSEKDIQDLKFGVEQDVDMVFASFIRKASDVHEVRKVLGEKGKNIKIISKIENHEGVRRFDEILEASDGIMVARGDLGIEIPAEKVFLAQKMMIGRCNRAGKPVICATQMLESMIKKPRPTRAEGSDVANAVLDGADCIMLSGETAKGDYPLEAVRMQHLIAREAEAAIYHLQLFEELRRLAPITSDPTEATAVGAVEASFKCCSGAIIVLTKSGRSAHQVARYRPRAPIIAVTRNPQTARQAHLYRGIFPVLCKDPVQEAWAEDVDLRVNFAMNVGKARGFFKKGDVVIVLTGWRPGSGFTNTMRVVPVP
Chain of Glucocorticoid receptor (Homo sapiens) (P04150 whole entry, looked up, the tested form may be a part): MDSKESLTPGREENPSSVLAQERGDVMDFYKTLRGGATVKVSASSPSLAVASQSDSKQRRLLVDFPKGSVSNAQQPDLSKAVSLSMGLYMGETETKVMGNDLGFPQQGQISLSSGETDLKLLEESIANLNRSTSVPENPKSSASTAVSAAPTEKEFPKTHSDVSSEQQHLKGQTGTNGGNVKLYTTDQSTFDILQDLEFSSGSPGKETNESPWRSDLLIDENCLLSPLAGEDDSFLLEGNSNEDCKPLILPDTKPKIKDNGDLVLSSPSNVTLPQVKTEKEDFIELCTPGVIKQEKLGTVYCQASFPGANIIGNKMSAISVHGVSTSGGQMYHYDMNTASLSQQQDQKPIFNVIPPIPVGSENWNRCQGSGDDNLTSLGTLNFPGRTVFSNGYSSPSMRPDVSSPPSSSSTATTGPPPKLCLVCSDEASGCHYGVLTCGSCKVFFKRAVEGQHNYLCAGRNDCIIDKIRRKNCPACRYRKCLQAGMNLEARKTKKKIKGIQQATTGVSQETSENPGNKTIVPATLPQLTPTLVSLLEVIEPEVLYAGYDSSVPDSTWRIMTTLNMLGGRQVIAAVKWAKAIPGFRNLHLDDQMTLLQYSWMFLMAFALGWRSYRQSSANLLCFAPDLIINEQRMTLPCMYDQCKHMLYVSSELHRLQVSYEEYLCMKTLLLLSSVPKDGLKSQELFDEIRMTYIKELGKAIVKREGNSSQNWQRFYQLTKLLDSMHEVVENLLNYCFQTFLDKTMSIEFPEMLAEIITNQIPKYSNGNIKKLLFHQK
Chain of Cytochrome P450 1A2 (Homo sapiens) (P05177 whole entry, looked up): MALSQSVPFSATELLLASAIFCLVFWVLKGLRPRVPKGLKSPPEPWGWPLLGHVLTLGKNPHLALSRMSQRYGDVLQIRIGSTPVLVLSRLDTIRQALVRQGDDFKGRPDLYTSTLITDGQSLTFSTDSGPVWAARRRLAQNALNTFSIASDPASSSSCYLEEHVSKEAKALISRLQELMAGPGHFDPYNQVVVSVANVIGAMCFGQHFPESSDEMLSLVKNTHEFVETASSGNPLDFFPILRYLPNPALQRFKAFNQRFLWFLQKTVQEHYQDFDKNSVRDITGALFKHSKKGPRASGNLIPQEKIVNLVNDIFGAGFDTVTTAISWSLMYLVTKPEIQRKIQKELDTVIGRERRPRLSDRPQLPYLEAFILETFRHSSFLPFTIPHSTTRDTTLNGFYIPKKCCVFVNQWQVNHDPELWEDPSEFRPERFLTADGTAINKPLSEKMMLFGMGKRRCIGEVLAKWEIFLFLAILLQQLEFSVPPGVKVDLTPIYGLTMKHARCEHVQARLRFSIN
Chain of Alpha-galactosidase A (Homo sapiens) (P06280 whole entry, looked up): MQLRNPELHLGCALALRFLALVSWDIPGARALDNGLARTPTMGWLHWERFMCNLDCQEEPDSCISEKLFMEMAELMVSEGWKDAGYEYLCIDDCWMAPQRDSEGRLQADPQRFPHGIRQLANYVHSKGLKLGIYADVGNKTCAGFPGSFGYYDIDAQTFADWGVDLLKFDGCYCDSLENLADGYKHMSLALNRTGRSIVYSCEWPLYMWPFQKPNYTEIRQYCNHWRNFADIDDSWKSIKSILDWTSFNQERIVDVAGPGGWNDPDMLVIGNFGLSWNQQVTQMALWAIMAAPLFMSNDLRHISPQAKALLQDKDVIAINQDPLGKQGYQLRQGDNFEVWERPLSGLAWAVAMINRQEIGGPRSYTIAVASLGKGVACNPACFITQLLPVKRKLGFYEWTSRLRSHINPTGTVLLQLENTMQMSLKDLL
Chain of Cytochrome P450 2C9 (Homo sapiens) (P11712 whole entry, looked up): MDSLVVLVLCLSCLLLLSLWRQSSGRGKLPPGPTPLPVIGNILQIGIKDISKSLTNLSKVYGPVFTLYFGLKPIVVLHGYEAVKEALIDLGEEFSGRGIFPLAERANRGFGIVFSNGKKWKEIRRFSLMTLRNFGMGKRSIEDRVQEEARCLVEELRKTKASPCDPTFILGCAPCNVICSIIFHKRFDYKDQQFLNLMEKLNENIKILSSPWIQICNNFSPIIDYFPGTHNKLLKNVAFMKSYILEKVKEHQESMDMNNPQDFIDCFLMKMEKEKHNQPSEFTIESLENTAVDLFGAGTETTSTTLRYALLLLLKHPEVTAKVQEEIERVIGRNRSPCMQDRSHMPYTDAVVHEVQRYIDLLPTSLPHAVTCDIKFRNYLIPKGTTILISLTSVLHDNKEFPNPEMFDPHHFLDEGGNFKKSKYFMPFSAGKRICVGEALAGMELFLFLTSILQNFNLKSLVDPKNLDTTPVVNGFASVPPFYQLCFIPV

CC(C)(C)NC[C@H](O)c1ccc(O)c(CO)c1
inactive: activity change, negative = inhibition ([1]; at 17.2 µM (top of the series)) -9.06% | activity change, negative = inhibition ([1]; at 38 µM (top of the series)) -4.2% and -6.86% | activity change, negative = inhibition ([2]; at 17.2 µM (top of the series)) -10.8% | activity change, negative = inhibition ([2]; at 38 µM (top of the series)) 0.545% and 8.74% | activity, negative = inhibition ([3]; at 17.2 µM (top of the series)) 16.1% | activity, negative = inhibition ([3]; at 38 µM (top of the series)) -5.91% and -0.604% | Potency [4] > 46 µM and > 20.6 µM | Potency [5] > 46 µM and > 20.6 µM | Potency [6] | Potency [7] | outcome [8] | outcome [9] | Potency [10] | outcome [11] | outcome [12] | outcome [13] | outcome [14] | activity change, negative = inhibition ([15]; at 25.7 µM (top of the series)) -2.46% | activity change, negative = inhibition ([15]; at 57.5 µM (top of the series)) 3.61% | Potency [16] | Potency [17] | Potency [18]
-16.6%: max response [15, 23]
-19.3% and -13%: max response [15, 24]

Nc1nc(Nc2ccccc2)nc2c1ncn2[C@@H]1O[C@@H](CO)[C@H](O)[C@H]1O
active: Potency [19] 0.794 µM | Potency [20] 0.631 µM
-4.59%: max response [15, 24]
-2.49%: max response [15, 23]
inactive: Potency [5] > 46 µM | activity change, negative = inhibition ([15]; at 57.5 µM (top of the series)) -4.73% | Potency [16] | Potency [17] | Potency [18]

OC[C@H]1NC[C@H](O)[C@@H](O)[C@H]1O
30%: max response [15, 23]
inactive: Potency [4] > 46 µM | Potency [5] > 46 µM | Potency [6] | Potency [7] | activity change, negative = inhibition ([15]; at 57.5 µM (top of the series)) -0.744% | Potency [16] | Potency [17] | Potency [18] | outcome [21]
27.8%: max response [15, 24]

CCCCCCCCCCCC(=O)O[C@H](CC(=O)O)C[N+](C)(C)C
-11.1%: max response [15, 24]
-5.13%: max response [15, 23]
inactive: Potency [22] | Potency [5] > 46 µM | Potency [6] | Potency [7] | activity change, negative = inhibition ([15]; at 57.5 µM (top of the series)) -2.15% | Potency [16] | Potency [17] | Potency [18]

CC(C)NC[C@@H](O)COc1cccc2[nH]ccc12
-7.16% and 6.39%: max response [15, 23]
-7.67% and 11.8%: max response [15, 24]
inactive: activity change, negative = inhibition ([1]; at 17.2 µM (top of the series)) 5.19% | activity change, negative = inhibition ([1]; at 38 µM (top of the series)) 17% and 4.44% | activity change, negative = inhibition ([2]; at 17.2 µM (top of the series)) 4% | activity change, negative = inhibition ([2]; at 38 µM (top of the series)) 1.65% and 1.97% | activity, negative = inhibition ([3]; at 17.2 µM (top of the series)) 19% | activity, negative = inhibition ([3]; at 38 µM (top of the series)) 12.1% and 12.9% | Potency [4] > 46 µM and > 20.6 µM | Potency [5] > 46 µM and > 20.6 µM | Potency [6] | Potency [7] | activity change, negative = inhibition ([15]; at 25.7 µM (top of the series)) 0.0529% | activity change, negative = inhibition ([15]; at 57.5 µM (top of the series)) 6.23% | Potency [16] | Potency [17] | Potency [18]

O=C(NC[C@H]1CCCCN1)c1cc(OCC(F)(F)F)ccc1OCC(F)(F)F
inactive: activity change, negative = inhibition ([1]; at 38 µM (top of the series)) 4.16% | activity change, negative = inhibition ([2]; at 38 µM (top of the series)) -11% | activity, negative = inhibition ([3]; at 38 µM (top of the series)) -13.8% | Potency [6] | Potency [7] | outcome [8] | Potency [10] | outcome [12] | outcome [14] | Potency [17] | Potency [18]

N[C@@H](C(=O)O)c1ccc(C(=O)O)c(O)c1
active: Potency [18] 23.8 µM
inactive: Potency [22] | Potency [4] > 46 µM | Potency [5] > 46 µM | Potency [6] | Potency [16] | Potency [17]
